# Compound activity: PubChem, National Center for Advancing Translational Sciences (NCATS)
# HCV inh = inhibitors of hepatitis C virus infection; Huh7.5.1 HCVcc-Cre infection, luciferase reporter, 44 h; Potency, µM (top dose mostly 41.8 µM), without a hit: at the highest dose activity change, negative = inhibition, most hits filed as inhibitors; 3.4% of 340,000 active; AID 651820; note: potency is the fitted concentration of half-maximal effect; % is set by controls: 0 for no effect and ±100 for the full control effect
#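 Compounds are dispensed onto cells plated 4 h earlier at 1,000 per well, with HCVcc-Cre virus (about 0.5 moi) added next. Following 44 h of culture, luminescent signal is measured for 15 sec after 15 min with substrate at room temperature.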
# Cycloheximide cs = affects cycloheximide protein synthesis inhibition readout, counter-screen; cell reporter, cycloheximide protein synthesis inhibition counterscreen; AID 2314; max response, %; 12% of 300,000 active; in the data active = max response mostly above about 13%, no sharp cut-off; inactive = mostly below about 14%; note: read at 38.3 µM for the half of the compounds with a filed dose; 0% is about no effect
# Pf growth 48h = inhibits P. falciparum growth in the first generation, 48 h. P. falciparum luciferase growth in erythrocytes, 48 h. Potency, µM (top dose mostly 28.7 µM), for the others: at the highest dose activity change, negative = inhibition, actives largely listed as inhibitors. 5.9% of 310,000 active; note: potency is the fitted concentration of half-maximal effect; % is set by controls: 0 for no effect and ±100 for the full control effect
#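 In quantitative HTS format, infected erythrocytes bearing luciferase-reporter parasites were treated for a single generation at 37 C. Luminescence after adding detection reagent served as the growth measure.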
# Shiga toxin inh = Shiga toxin inhibition; Vero cells, Shiga toxin protein synthesis inhibition reporter; inhibition, % at 38.7 µM; 9.2% of 290,000 active; AID 2315; in the data active = inhibition mostly above about 28%, no sharp cut-off; inactive = mostly below about 43%; note: 0% is about no effect
# AMA1-RON2 inh = AMA1-RON2 (P. falciparum) interaction inhibition; 0.2% of 360,000 active; Potency, µM (doses to about 58.2 µM), inactives show at the top dose activity change, negative = inhibition, actives largely listed as inhibitors; AlphaScreen AMA1-biotinylated RON2 peptide binding; AID 720542;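 note: potency is the fitted concentration of half-maximal effect; 0% = vehicle wells and -100% = peptide control; nearly all actives have a fitted effect of over 45% in size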
#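 AMA1 (3D7) with his tag at 25 nM final met compounds first, then biotinylated RON2 peptide at 25 nM; detection used donor plus acceptor beads, 10 µg/mL apiece, read by AlphaScreen after 30 min at room temperature.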
# Pf growth 96h = inhibits malaria parasite growth, 96 h; P. falciparum luciferase reporter growth, 96 h; Potency, µM (top dose mostly 28.7 µM), without a hit: top-dose activity change, negative = inhibition, hits mostly inhibitors; 6.9% of 320,000 active; AID 504834; note: potency is the fitted concentration of half-maximal effect; % is set by controls: 0 for no effect and ±100 for the full control effect
#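 Readout is luminescence from an integrated firefly luciferase in P. falciparum. Red cells, 2% hematocrit and 0.05% parasitemia final, were cultured with compound through two parasite generations (96 hours) at 37 C, 5% CO2.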
# * hit, by the source's call; ? = inconclusive; . = no result given; ! = not active in a repeat. In the library only some 21% were active in any assay of this set; here they are far more common. Unless noted, calls come from the whole dose curve; as a rule, active = well fitted curve in the direction sought with a large enough effect; inconclusive = small, poorly fitted or top-dose-only effect, or another doubt; inactive = no such curve, though single readings can be large; an effect the other way counts as inactive or inconclusive.
SMILES,HCV inh,Cycloheximide cs,Pf growth 48h,Shiga toxin inh,AMA1-RON2 inh,Pf growth 96h
Cc1c(C(=O)NCc2cccnc2)oc2ccc(S(=O)(=O)N3CCCCCC3)cc12,11µM*!,-2,9.3µM*,-11,-1%,7%
COc1ccc(/C=C/C(=O)C2(O)CCCCC2)cc1OC,-9%,10,?,-9,-5%,2%
O=C(Cc1ccccc1)Nc1nc(=O)c2ccccc2s1,-4%,0,52%,-3,9%,71%
Cc1cccc(O)c1,.,-5,.,-3,.,.
O=C(c1nc2n(n1)C(c1ccc(Cl)cc1)C=C(c1ccccc1)N2)N1CCOCC1 (stereo not drawn),-14%,1,4.1µM*,-8,29%,4%
COc1cccc(N2CCN(Cc3nc(N)nc(Nc4ccccc4OC)n3)CC2)c1,18%,0,?,-3,9%,0.33µM*
COc1ccc(-c2cn[nH]c2-c2ccc(OCC(=O)NN)cc2O)cc1,-3%,8,?,-19,95%,?
Cc1ccc(NC(=O)C2CCCN(c3ncnc4c3nc3n4CCCCC3)C2)cc1Cl (stereo not drawn),?,10,?,13,5%,-20%
COc1ccc(-c2n[nH]c(C(F)(F)F)c2-c2cc3ccccc3o2)c(O)c1,11µM*,-3,2.1µM*,-11,58%,16%
